Measured values taken from PubChem BioAssay AID1159580 (chemical genetic matrix, 2015).
Where “and” joins values, the source holds several entries; their conditions need not be identical. Equal entries are not always repeated. About 2,000 (36%) of roughly 5,500 compounds were called active. About 18% were inconclusive and are not listed. Cut-off read from the data, not from the text of the source: active = normalized growth mostly below about 0.91 (no sharp cut-off); inconclusive = no clear call, values can overlap the other calls; inactive = mostly above about 0.92. The list shows a part of the results.

Test: chemical genetic growth profiling, strain panel (AID 1159580);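 note: tested at 20 µM; growth read once vehicle control cultures reached saturation at 30 °C; 1 = growth at the plate median or of vehicle wells; lower values mean less growth of the strain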
Settings: S. cerevisiae deletion strains, growth OD

Measured: normalized growth

CC12CCCC(O)(C1)C1CC(C)(C)C1CC2 (configuration not stated)
active: locus YDR137W, strain rgp1, active compounds read low 0.8 | locus YDR159W, strain sac3, active compounds read low 0.841 | locus YDR392W, strain spt3, active compounds read low 0.37 | locus YER155C, strain BEM2 (second series), active compounds read low 0.795
inactive: locus YAL013W, strain DEP1, active compounds read low 1.02 | locus YAL021C, strain ccr4, active compounds read low 1 | locus YAL026C, strain drs2, active compounds read low 1 | locus YAL030W, strain snc1, active compounds read low 0.985 | locus YBL061C, strain skt5, active compounds read low 0.993 | locus YBR009C, strain hhf1, active compounds read low 0.947 | locus YBR021W, strain FUR4, active compounds read low 1 | locus YBR023C, strain chs3, active compounds read low 0.951 | locus YBR171W, strain sec66, active compounds read low 0.987 | locus YBR229C, strain ROT2, active compounds read low 1 | locus YBR231C, strain swc5, active compounds read low 0.977 | locus YBR279W, strain paf1, active compounds read low 0.959 | locus YCL011C, strain gbp2, active compounds read low 0.965 | locus YCL016C, strain dcc1, active compounds read low 0.971 | locus YCL029C, strain bik1, active compounds read low 1 | locus YCL061C, strain MRC1, active compounds read low 0.962 | locus YCL069W, strain vba3, active compounds read low 0.998 | locus YCR088W, strain abp1, active compounds read low 0.993 | locus YDL005C, strain med2, active compounds read low 1 | locus YDL035C, strain GPR1, active compounds read low 1 | locus YDL040C, strain nat1, active compounds read low 0.997 | locus YDL074C, strain BRE1, active compounds read low 1.03 | locus YDL101C, strain DUN1, active compounds read low 1.03 | locus YDL134C, strain PPH21, active compounds read low 1.03 | locus YDL185W, strain tfp1, active compounds read low 1.02 | locus YDL192W, strain arf1, active compounds read low 0.984 | locus YDR001C, strain nth1, active compounds read low 1 | locus YDR069C, strain doa4, active compounds read low 0.951 | locus YDR101C, strain arx1, active compounds read low 0.985 | locus YDR162C, strain NBP2, active compounds read low 0.997 | locus YDR195W, strain ref2 0.949 | locus YDR297W, strain sur2, active compounds read low 0.927 | locus YDR318W, strain mcm21, active compounds read low 1.02 | locus YDR334W, strain swr1, active compounds read low 1.04 | locus YDR335W, strain msn5, active compounds read low 1 | locus YDR388W, active compounds read low 1.01 | locus YDR502C, strain sam2, active compounds read low 1.05 | locus YEL003W, strain gim4, active compounds read low 0.942 | locus YEL037C, strain rad23, active compounds read low 1 | locus YEL061C, strain CIN8 (second series), active compounds read low 1 | locus YEL061C, strain CIN8, active compounds read low 1 | locus YER015W, strain faa2, active compounds read low 1.01 | locus YER016W, strain bim1, active compounds read low 0.995 | locus YER110C, active compounds read low 1.02 | locus YER111C, strain swi4, active compounds read low 1 | locus YER155C, strain BEM2, active compounds read low 0.994 | locus YER167W, strain BCK2, active compounds read low 0.992 | locus YFR010W, strain ubp6, active compounds read low 0.979 | locus YGL078C, strain dbp3, active compounds read low 1.05 | locus YGL086W, strain mad1, active compounds read low 1.02 | locus YGL167C, strain pmr1, active compounds read low 0.999 | locus YGL173C, strain kem1, active compounds read low 0.977 | locus YGL227W, strain vid30, active compounds read low 0.998 | locus YGL240W, strain doc1, active compounds read low 0.915 | locus YGL248W, strain PDE1, active compounds read low 1.03 | locus YGL253W, strain hxk2, active compounds read low 0.991 | locus YGR135W, strain pre9, active compounds read low 1.08 | locus YGR252W, strain gcn5, active compounds read low 1.09 | locus YHR013C, strain ard1, active compounds read low 1.01 | locus YHR027C, strain rpn1, active compounds read low 1 | locus YHR030C, strain SLT2, active compounds read low 0.945 | locus YHR079C, strain IRE1 (second series), active compounds read low 1.01 | locus YHR079C, strain IRE1, active compounds read low 0.971 | locus YHR094C, strain hxt1, active compounds read low 1.01 | locus YHR129C, strain ARP1, active compounds read low 1.01 | locus YHR142W, strain chs7, active compounds read low 0.923 | locus YHR200W, strain rpn10, active compounds read low 1.04 | locus YIL066C, strain RNR3, active compounds read low 1.01 | locus YIL073C, strain SPO22, active compounds read low 1.03 | locus YIL125W, strain kgd1, active compounds read low 1.01 | locus YIR030C, strain dcg1, active compounds read low 1.01 | locus YJL092W, strain hpr5, active compounds read low 0.992 | locus YJL095W, strain BCK1 (second series), active compounds read low 0.934 | locus YJL095W, strain BCK1, active compounds read low 1.03 and 0.976 | locus YJL115W, strain asf1, active compounds read low 1.01 | locus YJL129C, strain trk1, active compounds read low 0.956 | locus YJL134W, strain LCB3, active compounds read low 0.995 | locus YJL154C, strain vps35, active compounds read low 1.01 | locus YJL164C, strain tpk1, active compounds read low 0.946 | locus YJL166W, strain qcr8, active compounds read low 0.945 | locus YJL168C, strain set2, active compounds read low 1.03 | locus YJL187C, strain SWE1 (second series), active compounds read low 1.04 | locus YJL187C, strain SWE1, active compounds read low 0.937
